Tested on: Pectobacterium parmentieri SCC3193
Assay: DuctApe activity index (growth/respiration on compound as sole nutrient source, blank-subtracted) (activity index (0-3)); higher = stronger utilization of the compound, active = 3 or more
Conditions: nutrient role (plate category): phosphate & sulphur
Procedure: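 Biolog Phenotype Microarray plates PM1, PM2A (carbon), PM3 (nitrogen) and PM4 (phosphorus/sulfur) inoculated with P. parmentieri SCC3193 in M9-C minimal salts medium with Biolog dye A, and read in the OmniLog for 46 h. Each well was tested in triplicate and the experiment was run twice. DuctApe computed a blank-subtracted activity index (AV, 0-3) from the mean curves; growth is positive at AV >= 3 and negative at AV <= 2.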

DuctApe activity index, inactive:
Nc1ccn([C@@H]2O[C@H](CO)[C@@H](OP(=O)(O)O)[C@H]2O)c(=O)n1 [Cytidine 3`-Monophosphate] 2
CSCC[C@H](NC(=O)CN)C(=O)O 1
O=P(O)(O)OC(CO)CO [b-Glycerol Phosphate] 2
N[C@H](CS)C(=O)O [D-Cysteine] 1
N[C@@H](Cc1ccc(OP(=O)(O)O)cc1)C(=O)O [O-Phospho-L-Tyrosine] 2
NC(Cc1ccc(OP(=O)(O)O)cc1)C(=O)O (stereo in doubt) [O-Phospho-D-Tyrosine] 2
O=P(O)(O)O[C@H]1O[C@H](CO)[C@@H](O)[C@H](O)[C@H]1O [D-Glucose-1-Phosphate] 1
N[C@@H](CS)C(=O)O [L-Cysteine] 0
